Assay results taken from PubChem BioAssay AID651946 (Broad Institute, 2012).
Potency and affinity values are given separately. Calls of active or inactive are those of the source.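 The calls were made as follows: active = toxic compound whose fitted half-effect dose of signal loss is at most twice its top tested dose; inconclusive = flat fit losing 30 to 70% signal, or poor fit; inactive = the rest.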

Experiment: cytotoxicity in HeLa cells, dose response, cytotoxicity control, cell-based, plate reader, dry powder (AID 651946)

## CCSc1nnc(-c2ccccc2)o1
  outcome: inactive

## c1ccc(CNCCSc2nnc(-c3ccccc3)o2)cc1
  outcome: inactive

## c1ccc(-c2nnc(SCC3CC3)o2)cc1
  outcome: inactive

## COc1cccc(-c2nnc(SCc3ccccc3)o2)c1
  outcome: inactive

## FC(F)(F)c1ccc(CSc2nnc(-c3ccccc3)o2)cc1
  outcome: inactive

## c1ccc(-c2nnc(SCc3ccccn3)o2)cc1
  outcome: inactive

## FC1(F)CCN(CCSc2nnc(-c3ccccc3)o2)CC1
  outcome: inactive

## CC(C)c1nnc(SCc2ccccc2)o1
  outcome: inactive

## Cc1ccc(CSc2nnc(-c3ccccc3)o2)cc1
  outcome: inactive

## Brc1ccc(CSc2nnc(-c3ccccc3)o2)cc1
  outcome: inactive

## COc1ccccc1-c1nnc(SCc2ccccn2)o1
  outcome: inactive

## FC(F)(F)Oc1ccc(-c2nnc(SCc3ccccc3)o2)cc1
  outcome: inactive

## Fc1ccc(CSc2nnc(-c3ccccc3)o2)cc1
  outcome: inactive

## N#Cc1cccc(-c2nnc(SCc3ccccc3)o2)c1
  outcome: inactive

## Clc1cccc(-c2nnc(SCc3ccccc3)o2)c1
  outcome: inactive
